Unmarked numbers belong to inactive results.
Key:
Experiment in all cases: log2 ratio of Biotin-Ahx-Ub-VS probe labelling (fragment/DMSO); higher = less target engagement (more negative = stronger competition), active = hit call of the paper (q ≤ 0.05, log2 ratio ≤ -1)
Conditions in all cases: compound concentration: 200 uM; treatment time: 3 h
OTUD6B = molecular target: T1, OTUD6B (UniProt Q8N6M0)
T1 sequence (whole entry): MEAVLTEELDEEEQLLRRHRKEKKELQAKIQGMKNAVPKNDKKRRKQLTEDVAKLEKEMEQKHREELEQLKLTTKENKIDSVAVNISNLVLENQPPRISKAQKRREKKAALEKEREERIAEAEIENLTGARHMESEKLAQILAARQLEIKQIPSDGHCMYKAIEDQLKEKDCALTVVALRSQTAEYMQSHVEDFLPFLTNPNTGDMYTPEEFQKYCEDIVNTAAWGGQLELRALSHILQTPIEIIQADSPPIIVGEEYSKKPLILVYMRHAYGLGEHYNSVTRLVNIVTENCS
Summary of the method: (§1)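 Average log2 ratios of fragment over vehicle were obtained by unpaired t-test from global-median-normalised Spectronaut label-free quantities. Proteins with ≥2 unique peptides were included. HEK293T lysate (495 µg per sample) was treated in triplicate with fragment at 200 µM or vehicle for 3 h, then with Biotin-Ahx-Ub-VS at 0.5 µM final for 1 h, and labelled DUBs were NeutrAvidin-enriched and run by diaPASEF LC-MS/MS.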

OTUD7B = molecular target: T2, OTUD7B (UniProt Q6GQQ9)
T2 sequence (whole entry): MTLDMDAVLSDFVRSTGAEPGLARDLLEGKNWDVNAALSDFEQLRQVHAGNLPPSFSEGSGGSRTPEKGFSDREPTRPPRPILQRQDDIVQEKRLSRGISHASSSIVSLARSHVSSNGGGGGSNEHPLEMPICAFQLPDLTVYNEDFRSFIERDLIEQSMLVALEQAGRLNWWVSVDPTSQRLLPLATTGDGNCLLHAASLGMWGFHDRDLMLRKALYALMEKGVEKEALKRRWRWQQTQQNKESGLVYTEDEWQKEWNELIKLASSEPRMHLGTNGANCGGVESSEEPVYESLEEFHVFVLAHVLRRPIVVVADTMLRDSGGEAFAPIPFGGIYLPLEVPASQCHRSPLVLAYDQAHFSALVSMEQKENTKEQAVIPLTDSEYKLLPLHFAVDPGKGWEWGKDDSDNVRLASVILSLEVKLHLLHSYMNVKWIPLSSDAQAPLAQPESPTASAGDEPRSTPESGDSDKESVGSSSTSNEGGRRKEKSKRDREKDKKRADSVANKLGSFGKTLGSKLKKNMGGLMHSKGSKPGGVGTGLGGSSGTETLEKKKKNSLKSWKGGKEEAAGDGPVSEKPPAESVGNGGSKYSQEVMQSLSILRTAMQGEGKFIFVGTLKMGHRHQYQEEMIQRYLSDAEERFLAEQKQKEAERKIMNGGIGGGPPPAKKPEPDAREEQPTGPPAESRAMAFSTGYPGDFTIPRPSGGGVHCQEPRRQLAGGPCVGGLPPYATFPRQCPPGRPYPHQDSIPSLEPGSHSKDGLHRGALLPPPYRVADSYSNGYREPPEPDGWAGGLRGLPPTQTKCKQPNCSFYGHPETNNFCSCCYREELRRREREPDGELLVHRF
Summary of the method: as §1

PRPF8 = PRPF8 (UniProt Q6P2Q9)
Summary of the method: as §1

PSMD7 = molecular target: T3, PSMD7 (UniProt P51665)
T3 sequence (whole entry): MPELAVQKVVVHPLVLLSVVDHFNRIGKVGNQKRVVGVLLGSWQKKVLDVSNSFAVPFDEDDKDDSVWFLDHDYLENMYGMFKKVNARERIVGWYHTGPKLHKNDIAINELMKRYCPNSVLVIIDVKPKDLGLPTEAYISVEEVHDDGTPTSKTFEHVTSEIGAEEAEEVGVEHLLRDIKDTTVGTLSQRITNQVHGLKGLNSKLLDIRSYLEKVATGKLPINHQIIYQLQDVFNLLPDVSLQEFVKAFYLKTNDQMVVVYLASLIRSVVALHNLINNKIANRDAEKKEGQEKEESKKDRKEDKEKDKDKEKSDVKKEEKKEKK
Summary of the method: as §1

UCHL1 = UCHL1 (UniProt P09936)
Summary of the method: as §1

UCHL3 = molecular target: T4, UCHL3 (UniProt P15374)
T4 sequence (whole entry): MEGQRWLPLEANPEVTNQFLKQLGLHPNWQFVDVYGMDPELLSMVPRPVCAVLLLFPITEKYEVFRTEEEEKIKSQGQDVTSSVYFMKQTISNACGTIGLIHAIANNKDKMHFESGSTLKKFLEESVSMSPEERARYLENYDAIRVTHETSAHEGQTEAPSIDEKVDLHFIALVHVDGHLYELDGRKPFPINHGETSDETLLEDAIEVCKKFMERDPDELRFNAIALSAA
Summary of the method: as §1

UCHL5 = molecular target: T5, UCHL5 (UniProt Q9Y5K5)
T5 sequence (whole entry): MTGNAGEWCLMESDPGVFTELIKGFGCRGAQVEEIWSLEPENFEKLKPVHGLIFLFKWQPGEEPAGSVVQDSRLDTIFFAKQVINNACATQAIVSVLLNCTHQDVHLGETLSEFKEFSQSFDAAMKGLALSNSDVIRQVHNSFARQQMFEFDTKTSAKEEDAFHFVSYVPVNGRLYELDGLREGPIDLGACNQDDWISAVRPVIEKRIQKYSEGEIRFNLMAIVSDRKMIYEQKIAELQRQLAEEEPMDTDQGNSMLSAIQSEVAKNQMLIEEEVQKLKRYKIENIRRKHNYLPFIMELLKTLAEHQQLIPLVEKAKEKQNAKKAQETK
Summary of the method: as §1

USP10 = USP10 (UniProt Q14694)
Summary of the method: as §1

USP15 = molecular target: T6, USP15 (UniProt Q9Y4E8)
T6 sequence (whole entry): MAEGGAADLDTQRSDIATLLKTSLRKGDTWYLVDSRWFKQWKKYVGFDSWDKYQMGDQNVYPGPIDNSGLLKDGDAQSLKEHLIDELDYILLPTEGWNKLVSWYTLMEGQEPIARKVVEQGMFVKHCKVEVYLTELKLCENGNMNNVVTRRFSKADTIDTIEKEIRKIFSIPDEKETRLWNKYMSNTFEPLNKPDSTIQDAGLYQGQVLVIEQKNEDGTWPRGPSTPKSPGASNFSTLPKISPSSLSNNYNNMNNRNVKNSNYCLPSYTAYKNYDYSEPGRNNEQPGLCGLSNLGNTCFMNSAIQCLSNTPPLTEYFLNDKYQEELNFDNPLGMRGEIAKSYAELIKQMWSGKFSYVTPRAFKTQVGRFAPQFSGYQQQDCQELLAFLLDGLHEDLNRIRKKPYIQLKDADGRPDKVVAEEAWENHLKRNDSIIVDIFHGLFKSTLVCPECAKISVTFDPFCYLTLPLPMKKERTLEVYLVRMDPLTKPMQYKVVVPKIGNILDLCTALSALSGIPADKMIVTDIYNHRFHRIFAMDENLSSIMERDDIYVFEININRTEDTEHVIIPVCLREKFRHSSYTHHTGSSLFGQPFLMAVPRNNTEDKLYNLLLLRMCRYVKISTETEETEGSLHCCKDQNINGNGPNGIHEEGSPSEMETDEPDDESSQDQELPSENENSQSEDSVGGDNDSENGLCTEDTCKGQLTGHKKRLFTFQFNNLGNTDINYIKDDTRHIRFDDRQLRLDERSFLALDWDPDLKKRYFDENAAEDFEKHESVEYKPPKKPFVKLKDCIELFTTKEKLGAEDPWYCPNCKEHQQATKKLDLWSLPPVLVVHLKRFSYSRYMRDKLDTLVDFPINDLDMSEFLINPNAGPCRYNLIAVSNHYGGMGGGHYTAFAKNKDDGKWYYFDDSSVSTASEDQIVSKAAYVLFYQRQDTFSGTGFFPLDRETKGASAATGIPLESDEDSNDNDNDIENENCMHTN
Summary of the method: as §1

USP16 = USP16 (UniProt Q9Y5T5)
Summary of the method: as §1

Chain of USP16 (Q9Y5T5 whole entry, looked up): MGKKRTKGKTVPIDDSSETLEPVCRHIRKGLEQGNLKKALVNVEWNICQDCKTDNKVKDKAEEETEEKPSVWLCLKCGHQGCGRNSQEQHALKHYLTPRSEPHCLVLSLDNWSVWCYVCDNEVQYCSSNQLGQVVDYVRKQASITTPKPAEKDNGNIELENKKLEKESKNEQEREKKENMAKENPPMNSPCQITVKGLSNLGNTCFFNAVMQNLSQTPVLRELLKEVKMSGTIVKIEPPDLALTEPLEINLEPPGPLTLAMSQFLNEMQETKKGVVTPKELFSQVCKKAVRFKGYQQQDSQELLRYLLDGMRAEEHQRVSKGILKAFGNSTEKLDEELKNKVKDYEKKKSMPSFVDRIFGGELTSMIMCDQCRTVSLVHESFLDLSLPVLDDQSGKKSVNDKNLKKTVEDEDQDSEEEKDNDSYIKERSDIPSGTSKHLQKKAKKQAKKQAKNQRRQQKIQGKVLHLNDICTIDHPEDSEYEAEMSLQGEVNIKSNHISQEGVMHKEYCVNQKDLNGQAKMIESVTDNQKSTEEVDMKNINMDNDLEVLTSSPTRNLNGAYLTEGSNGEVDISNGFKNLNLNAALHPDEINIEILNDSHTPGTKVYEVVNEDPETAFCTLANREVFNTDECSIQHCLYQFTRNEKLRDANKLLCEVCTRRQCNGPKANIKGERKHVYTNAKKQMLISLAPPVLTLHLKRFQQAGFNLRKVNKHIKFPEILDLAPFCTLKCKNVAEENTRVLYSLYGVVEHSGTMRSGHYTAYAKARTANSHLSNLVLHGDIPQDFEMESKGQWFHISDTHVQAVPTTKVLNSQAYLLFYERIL
Chain of UCHL1 (P09936 whole entry, looked up): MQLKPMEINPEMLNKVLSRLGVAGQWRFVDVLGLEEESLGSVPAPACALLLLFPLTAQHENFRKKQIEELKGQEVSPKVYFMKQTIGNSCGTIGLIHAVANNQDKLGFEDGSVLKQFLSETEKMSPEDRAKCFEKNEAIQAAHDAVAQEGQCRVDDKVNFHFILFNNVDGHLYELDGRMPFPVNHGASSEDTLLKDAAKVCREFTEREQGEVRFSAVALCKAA
Chain of USP10 (Q14694 whole entry): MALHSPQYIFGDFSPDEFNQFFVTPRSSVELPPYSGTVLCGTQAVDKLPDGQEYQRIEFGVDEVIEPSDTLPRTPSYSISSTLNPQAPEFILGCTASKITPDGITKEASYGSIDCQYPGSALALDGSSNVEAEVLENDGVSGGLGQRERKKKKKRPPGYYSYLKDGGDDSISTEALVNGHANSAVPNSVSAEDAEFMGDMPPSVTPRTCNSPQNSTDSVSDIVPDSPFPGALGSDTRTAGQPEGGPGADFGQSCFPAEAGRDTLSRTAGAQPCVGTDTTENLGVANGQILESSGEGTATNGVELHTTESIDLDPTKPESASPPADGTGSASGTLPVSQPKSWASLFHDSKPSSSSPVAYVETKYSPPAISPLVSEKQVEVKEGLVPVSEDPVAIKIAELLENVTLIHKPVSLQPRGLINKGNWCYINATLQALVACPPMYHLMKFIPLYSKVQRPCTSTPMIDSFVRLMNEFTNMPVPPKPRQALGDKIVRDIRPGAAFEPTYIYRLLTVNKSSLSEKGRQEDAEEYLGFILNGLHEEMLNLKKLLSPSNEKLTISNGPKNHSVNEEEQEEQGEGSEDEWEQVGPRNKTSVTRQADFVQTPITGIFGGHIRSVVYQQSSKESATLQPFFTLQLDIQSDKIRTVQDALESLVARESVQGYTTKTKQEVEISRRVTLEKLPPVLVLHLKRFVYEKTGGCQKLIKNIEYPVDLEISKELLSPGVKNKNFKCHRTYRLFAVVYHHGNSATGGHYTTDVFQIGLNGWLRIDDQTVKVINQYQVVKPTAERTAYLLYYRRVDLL

Cl.O=C(CCl)N1CCCC(c2ncc[nH]2)C1 (stereo not given)
log2 ratio of Biotin-Ahx-Ub-VS probe labelling (OTUD6B): -0.0792 | log2 ratio of Biotin-Ahx-Ub-VS probe labelling (OTUD7B): -0.245 | log2 ratio of Biotin-Ahx-Ub-VS probe labelling (PRPF8): -0.138 | log2 ratio of Biotin-Ahx-Ub-VS probe labelling (PSMD7): -0.217 | log2 ratio of Biotin-Ahx-Ub-VS probe labelling (UCHL1): -1.49 (active) | log2 ratio of Biotin-Ahx-Ub-VS probe labelling (UCHL3): 0.271 | log2 ratio of Biotin-Ahx-Ub-VS probe labelling (UCHL5): -0.164 | log2 ratio of Biotin-Ahx-Ub-VS probe labelling (USP10): -0.028 | log2 ratio of Biotin-Ahx-Ub-VS probe labelling (USP15): -0.0525 | log2 ratio of Biotin-Ahx-Ub-VS probe labelling (USP16): -0.216

— the supplement of paper PMC11732987, “Enantioselective OTUD7B fragment discovery through chemoproteomics screening and high-throughput optimisation” (Communications Chemistry, 2025)
